Laboratory results: the supplement of paper PMC10849652
Of roughly 7,900 targets only a part is listed; those with a hit were picked by preference. About 0.6% of all pairs of compound and target were hits.

Columns and labels:
Assay in all cases: log2 fold change, soluble protein after heating vs DMSO (PISA); higher = thermal stabilisation; K562 cells, 10 uM, 30 min; active = over 0.2 and 3.5 SD of the protein, either way, in both replicates (recomputed)
erlotinib = compound: C#Cc1cccc(Nc2ncnc3cc(OCCOC)c(OCCOC)cc23)c1 [erlotinib]
Method in brief: (§1)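 Thermal stability values are relative to control samples and come from duplicates. They are expressed as log2 fold changes. For measurement, K562 cells (2×10^6 cells/mL) received 10 μM compound for 30 min, and aliquots were heated for 3 min over 48°C-58°C, pooled, and extracted at 4°C in PBS with 0.5% NP-40. Soluble protein, the supernatant after 21,000xg for 90 min, was quantified by TMTpro 16plex LC-MS/MS with equalised channel sums.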

[1] = compound: C/C(=N\NC(=O)C1=CC(=CC=C1)S(=O)(=O)N2CCOCC2)/C3=C(C=CC(=C3)Cl)O
Method in brief: as §1

[2] = compound: C1=CC(=C(C=C1Cl)C2=NC3=NC=CN=C3C(=N2)NC4=CC=NC=C4)F
Method in brief: as §1

[3] = compound: C1=CC(=CC=C1C2=NC3=C(N2)C=C(C=C3)C(=O)N)OC4=CC=C(C=C4)Cl
Method in brief: as §1

[4] = compound: C1=CC2=C(C=CC(=C2)/C=C\3/C(=O)NC(=NCC4=CC=CS4)S3)N=C1
Method in brief: as §1

[5] = compound: C1=CC2=NC=CN=C2C=C1/C=C/3\C(=O)NC(=O)S3
Method in brief: as §1

[6] = compound: C1=CC=C(C=C1)C2=NC(=C(N2)C3=CC=NC=C3)C4=CC(=C(C=C4)Cl)O
Method in brief: as §1

[7] = compound: C1=CC=C2C(=C1)C3=NNC4=CC=CC(=C43)C2=O
Method in brief: as §1

[8] = compound: C1CCN(C1)C(=O)NC2=CC=CC(=C2)NC3=NC=C(C(=N3)NCCC4=CN=CN4)Br
Method in brief: as §1

[9] = compound: C1CN(CCC1(CC2=CC=C(C=C2)Cl)N)C3=NC=NC4=C3C=CN4
Method in brief: as §1

Measured: log2 fold change

PLCG1 isoform 2 (UniProt P19174)
inactive: erlotinib 0.052 | [1] -0.054 | [2] -0.09 | [3] 0.067 | [4] 0.119 | [5] 0.029 | [6] 0.006 | [7] 0.017 | [8] 0.052 | [9] -0.06

PFAS (UniProt O15067)
UniProt O15067, sequence (O15067 whole entry, looked up): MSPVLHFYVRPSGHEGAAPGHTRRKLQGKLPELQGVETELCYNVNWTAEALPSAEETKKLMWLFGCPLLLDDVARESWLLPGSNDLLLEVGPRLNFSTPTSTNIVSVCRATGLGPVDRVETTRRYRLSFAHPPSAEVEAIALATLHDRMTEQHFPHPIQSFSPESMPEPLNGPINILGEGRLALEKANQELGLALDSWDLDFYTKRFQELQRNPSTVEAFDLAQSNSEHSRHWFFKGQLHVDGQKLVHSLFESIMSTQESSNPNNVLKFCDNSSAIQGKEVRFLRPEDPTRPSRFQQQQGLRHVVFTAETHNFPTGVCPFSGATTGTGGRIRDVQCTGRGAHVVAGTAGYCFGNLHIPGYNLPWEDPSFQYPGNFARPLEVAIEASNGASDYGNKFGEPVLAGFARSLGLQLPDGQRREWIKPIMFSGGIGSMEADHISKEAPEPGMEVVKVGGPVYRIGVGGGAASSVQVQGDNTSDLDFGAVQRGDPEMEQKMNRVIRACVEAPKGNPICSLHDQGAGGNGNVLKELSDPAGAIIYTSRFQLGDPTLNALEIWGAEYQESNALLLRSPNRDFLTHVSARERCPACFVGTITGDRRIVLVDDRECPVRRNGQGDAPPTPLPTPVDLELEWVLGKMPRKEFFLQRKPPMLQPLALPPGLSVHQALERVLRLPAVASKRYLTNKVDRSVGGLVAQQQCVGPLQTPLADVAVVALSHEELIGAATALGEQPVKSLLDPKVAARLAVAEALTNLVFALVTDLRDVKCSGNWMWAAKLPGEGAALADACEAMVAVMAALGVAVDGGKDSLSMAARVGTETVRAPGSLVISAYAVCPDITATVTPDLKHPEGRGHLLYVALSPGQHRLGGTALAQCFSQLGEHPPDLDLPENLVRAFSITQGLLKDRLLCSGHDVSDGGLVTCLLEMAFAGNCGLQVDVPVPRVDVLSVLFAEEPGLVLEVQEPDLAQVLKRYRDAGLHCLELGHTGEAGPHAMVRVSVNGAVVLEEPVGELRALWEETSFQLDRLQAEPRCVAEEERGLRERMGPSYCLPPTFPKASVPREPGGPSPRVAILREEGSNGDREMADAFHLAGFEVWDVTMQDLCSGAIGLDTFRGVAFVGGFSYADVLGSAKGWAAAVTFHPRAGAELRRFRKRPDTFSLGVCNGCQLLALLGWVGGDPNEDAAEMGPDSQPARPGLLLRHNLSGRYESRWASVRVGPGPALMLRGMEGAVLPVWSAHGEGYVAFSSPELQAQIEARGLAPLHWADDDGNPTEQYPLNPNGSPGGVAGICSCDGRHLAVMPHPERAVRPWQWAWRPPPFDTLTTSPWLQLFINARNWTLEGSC
inactive: erlotinib -0.011 | [1] 0.141 | [2] 0.066 | [3] 0.205 | [4] 0.034 | [5] -0.22 | [6] 0.087 | [7] 0.068 | [8] -0.01 | [9] -0.146

PRKCA (UniProt P17252)
inactive: erlotinib 0.117 | [1] 0.041 | [2] 0.04 | [3] -0.009 | [4] 0.127 | [5] 0.016 | [6] -0.019 | [7] -0.006 | [8] 0.008 | [9] -0.074

PRKAR1B (UniProt P31321)
inactive: erlotinib -0.027 | [1] -0.056 | [2] -0.036 | [3] 0.013 | [4] 0.205 | [5] 0.282 | [6] -0.006 | [7] 0.102 | [8] 0.086 | [9] -0.077

PDS5B (UniProt Q9NTI5)
UniProt Q9NTI5, sequence (Q9NTI5 whole entry, looked up): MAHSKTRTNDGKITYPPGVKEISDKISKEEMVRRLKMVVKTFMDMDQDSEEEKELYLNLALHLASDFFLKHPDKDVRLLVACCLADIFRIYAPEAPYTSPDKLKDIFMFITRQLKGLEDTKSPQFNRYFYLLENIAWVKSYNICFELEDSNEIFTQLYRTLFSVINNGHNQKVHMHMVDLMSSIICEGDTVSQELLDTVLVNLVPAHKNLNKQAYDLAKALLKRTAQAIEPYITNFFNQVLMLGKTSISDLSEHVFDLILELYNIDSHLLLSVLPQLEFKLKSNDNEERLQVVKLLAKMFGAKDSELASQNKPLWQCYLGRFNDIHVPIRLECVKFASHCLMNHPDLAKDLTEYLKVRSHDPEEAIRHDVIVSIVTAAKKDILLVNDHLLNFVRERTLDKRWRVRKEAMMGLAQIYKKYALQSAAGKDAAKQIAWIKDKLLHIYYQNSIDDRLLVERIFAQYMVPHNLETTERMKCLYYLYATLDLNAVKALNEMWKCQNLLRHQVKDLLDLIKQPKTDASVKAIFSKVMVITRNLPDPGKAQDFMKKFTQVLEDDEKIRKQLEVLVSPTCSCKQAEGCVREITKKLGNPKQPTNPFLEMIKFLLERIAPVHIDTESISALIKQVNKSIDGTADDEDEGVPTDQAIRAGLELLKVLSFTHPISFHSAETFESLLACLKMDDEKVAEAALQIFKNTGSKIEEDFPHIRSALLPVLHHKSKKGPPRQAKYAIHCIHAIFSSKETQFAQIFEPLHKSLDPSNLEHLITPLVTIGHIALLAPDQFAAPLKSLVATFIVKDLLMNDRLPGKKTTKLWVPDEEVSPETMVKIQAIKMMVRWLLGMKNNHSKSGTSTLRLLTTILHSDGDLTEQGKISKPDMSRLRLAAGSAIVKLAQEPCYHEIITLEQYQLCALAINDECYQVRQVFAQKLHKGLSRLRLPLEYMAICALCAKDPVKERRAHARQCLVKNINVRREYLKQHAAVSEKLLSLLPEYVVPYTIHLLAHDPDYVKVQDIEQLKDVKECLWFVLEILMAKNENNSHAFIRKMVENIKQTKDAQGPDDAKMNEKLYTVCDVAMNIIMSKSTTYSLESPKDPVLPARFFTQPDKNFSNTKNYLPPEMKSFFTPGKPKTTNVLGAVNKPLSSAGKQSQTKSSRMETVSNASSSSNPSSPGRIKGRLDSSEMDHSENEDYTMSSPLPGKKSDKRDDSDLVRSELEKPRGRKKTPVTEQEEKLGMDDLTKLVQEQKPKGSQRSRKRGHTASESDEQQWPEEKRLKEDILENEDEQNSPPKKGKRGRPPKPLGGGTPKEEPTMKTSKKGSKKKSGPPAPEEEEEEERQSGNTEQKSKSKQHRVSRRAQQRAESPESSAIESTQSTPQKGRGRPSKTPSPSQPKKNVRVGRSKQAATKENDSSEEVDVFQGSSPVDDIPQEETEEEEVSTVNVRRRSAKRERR
inactive: erlotinib -0.023 | [1] 0.002 | [2] 0.001 | [3] 0.043 | [4] 0.092 | [5] 0.12 | [6] 0.061 | [7] 0.013 | [8] -0.302 | [9] -0.287

PHAX (UniProt Q9H814)
inactive: erlotinib -0.004 | [1] 0.042 | [2] 0.045 | [3] 0.009 | [4] 0.023 | [5] 0.054 | [6] -0.047 | [7] -0.101 | [8] -0.013 | [9] 0.059

PPP2R5C isoform 5 (UniProt Q13362)
UniProt Q13362, sequence (Q13362 whole entry, looked up): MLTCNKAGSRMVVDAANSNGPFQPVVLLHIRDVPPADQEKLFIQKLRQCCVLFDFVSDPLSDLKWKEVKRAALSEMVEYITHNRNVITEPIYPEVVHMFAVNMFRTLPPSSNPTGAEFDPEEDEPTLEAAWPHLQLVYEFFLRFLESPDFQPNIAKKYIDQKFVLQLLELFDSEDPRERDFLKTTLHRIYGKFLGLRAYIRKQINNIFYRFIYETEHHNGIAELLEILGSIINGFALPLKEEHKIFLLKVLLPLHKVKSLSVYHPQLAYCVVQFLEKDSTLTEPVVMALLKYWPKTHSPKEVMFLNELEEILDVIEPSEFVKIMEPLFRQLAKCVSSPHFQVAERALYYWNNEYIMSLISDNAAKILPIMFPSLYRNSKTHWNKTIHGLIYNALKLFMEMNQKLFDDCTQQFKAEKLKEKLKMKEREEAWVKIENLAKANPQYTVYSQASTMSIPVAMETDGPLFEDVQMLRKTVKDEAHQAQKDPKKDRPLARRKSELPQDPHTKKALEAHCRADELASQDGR
inactive: erlotinib 0.028 | [1] 0.021 | [2] 0.015 | [3] -0.014 | [4] 0.009 | [5] -0.036 | [6] 0.004 | [7] 0.047 | [8] -0.018 | [9] -0.002

PDCD6IP (UniProt Q8WUM4)
UniProt Q8WUM4, sequence (Q8WUM4 whole entry, looked up): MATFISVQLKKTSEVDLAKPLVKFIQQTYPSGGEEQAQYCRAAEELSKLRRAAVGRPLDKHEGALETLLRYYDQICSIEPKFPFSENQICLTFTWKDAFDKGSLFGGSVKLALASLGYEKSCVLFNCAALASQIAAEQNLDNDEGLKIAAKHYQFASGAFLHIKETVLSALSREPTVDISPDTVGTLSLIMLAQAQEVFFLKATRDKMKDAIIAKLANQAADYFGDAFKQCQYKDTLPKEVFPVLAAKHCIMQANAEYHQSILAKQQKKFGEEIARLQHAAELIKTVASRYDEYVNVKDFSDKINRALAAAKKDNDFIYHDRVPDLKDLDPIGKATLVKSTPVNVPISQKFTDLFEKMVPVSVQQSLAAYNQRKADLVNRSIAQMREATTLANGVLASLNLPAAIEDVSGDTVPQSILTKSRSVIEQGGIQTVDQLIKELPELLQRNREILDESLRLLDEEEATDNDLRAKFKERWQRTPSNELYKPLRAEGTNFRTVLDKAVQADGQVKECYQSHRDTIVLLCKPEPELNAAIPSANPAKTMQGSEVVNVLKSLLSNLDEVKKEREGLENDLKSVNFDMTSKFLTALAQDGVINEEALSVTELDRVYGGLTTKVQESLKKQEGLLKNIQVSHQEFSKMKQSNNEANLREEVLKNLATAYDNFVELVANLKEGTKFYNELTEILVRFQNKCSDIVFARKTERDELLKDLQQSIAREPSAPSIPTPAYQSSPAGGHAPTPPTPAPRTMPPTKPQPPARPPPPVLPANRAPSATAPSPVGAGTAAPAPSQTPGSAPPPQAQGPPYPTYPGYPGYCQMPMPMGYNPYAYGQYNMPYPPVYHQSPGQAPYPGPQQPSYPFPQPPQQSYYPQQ
inactive: erlotinib 0.162 | [1] 0.167 | [2] 0.045 | [3] -0.044 | [4] 0.122 | [5] 0.014 | [6] 0.031 | [7] 0.043 | [8] -0.095 | [9] -0.122

PRKCB isoform 2 (UniProt P05771)
inactive: erlotinib 0.038 | [1] 0.031 | [2] 0.038 | [3] 0 | [4] 0.086 | [5] 0.004 | [6] 0.021 | [7] 0.037 | [8] 0 | [9] -0.067

PEX11B (UniProt O96011)
inactive: erlotinib 0.016 | [1] 0.058 | [2] 0.162 | [3] -0.001 | [4] 0.056 | [5] 0.087 | [6] 0.142 | [7] -0.012 | [8] -0.097 | [9] 0.041

PNPLA8 (UniProt Q9NP80)
inactive: erlotinib 0.101 | [1] 0.031 | [2] 0.014 | [3] -0.029 | [4] 0.008 | [5] 0 | [6] 0.089 | [7] 0.022 | [8] 0.018 | [9] 0.037

PRKAR1A (UniProt P10644)
UniProt P10644, sequence (P10644 whole entry, looked up): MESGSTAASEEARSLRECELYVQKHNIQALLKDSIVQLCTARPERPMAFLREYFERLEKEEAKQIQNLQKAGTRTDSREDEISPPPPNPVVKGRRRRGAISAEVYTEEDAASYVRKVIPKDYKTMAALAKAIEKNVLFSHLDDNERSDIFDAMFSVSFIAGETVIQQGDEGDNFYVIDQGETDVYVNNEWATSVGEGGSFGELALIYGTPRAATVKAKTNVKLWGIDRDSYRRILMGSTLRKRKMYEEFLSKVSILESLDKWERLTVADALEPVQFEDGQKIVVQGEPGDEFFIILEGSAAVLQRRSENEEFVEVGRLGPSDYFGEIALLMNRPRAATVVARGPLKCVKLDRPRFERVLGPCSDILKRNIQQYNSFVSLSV
inactive: erlotinib 0.078 | [1] -0.084 | [2] -0.037 | [3] -0.027 | [4] 0.116 | [5] 0.018 | [6] 0.066 | [7] 0.139 | [8] 0.128 | [9] -0.017

PTMA (UniProt P06454)
UniProt P06454, sequence (P06454 whole entry, looked up): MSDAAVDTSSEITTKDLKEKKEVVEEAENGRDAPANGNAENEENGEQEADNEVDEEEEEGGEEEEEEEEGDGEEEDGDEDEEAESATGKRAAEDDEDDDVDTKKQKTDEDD
inactive: erlotinib 0.06 | [1] 0.159 | [2] 0.192 | [3] 0.005 | [4] -0.136 | [5] 0.006 | [6] 0.197 | [7] 0.189 | [8] -0.148 | [9] 0.151

PRPF3 (UniProt O43395)
inactive: erlotinib 0.06 | [1] 0.144 | [2] 0.069 | [3] -0.02 | [4] 0.015 | [5] 0.019 | [6] 0.057 | [7] 0 | [8] -0.07 | [9] 0.053

PPP1CA (UniProt P62136)
UniProt P62136, sequence (P62136 whole entry, looked up): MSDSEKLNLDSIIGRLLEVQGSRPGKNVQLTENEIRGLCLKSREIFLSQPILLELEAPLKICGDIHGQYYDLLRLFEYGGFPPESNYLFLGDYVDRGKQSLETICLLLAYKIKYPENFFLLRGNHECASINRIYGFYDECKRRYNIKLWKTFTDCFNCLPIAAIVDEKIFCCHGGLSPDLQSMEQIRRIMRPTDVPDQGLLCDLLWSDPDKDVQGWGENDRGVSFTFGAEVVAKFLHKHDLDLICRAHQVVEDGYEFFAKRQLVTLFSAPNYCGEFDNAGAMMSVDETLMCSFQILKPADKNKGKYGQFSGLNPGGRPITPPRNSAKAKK
inactive: erlotinib 0.026 | [1] -0.002 | [2] -0.015 | [3] -0.006 | [4] 0.036 | [5] -0.005 | [6] 0.001 | [7] -0.03 | [8] -0.004 | [9] 0.009
